Results with a measured potency or affinity are listed apart.
Key:
[1] = system: Klebsiella pneumoniae; settings: Concentration 32 ug.mL-1;; ASSAY_TEST Inhibition of Bacterial Growth; detection method Absorption (OD600); MEDIA CAMHB; plate type 384well; NBS; CORNING #3640; time 18 hr
[2] = system: Candida albicans; settings: Concentration 32 ug.mL-1; ASSAY_TEST Inhibition of Fungal Growth; detection method Absorption (OD530)
[3] = system: Cryptococcus neoformans; settings: Concentration 32 ug.mL-1; ASSAY_TEST Inhibition of Fungal Growth; detection method Resazurin; Absorption (OD600-OD570); plate type 384well; NBS; CORNING #3640

| SMILES | Inhibition [1] [%] | Inhibition [2] [%] | Inhibition [3] [%] |
| --- | --- | --- | --- |
| O=C(Cn1nc2c(SCc3ccccc3)nccn2c1=O)NC1CCCC1 | 3.94 | 1.33 | -3.97 |
| CCc1nnc2c(SCC(=O)Nc3c(C)cc(C)cc3C)nc3ccccc3n12 | 8.2 | 1.5 | -17.04 |
| COc1ccc(NC(=O)c2ccc3nn(CC(=O)N4CCN(c5ccccc5)CC4)c(=O)n3c2)cc1 | 0.73 | 1.58 | -6.91 |
| COc1cccc(CN(c2ccc(F)c(F)c2)S(=O)(=O)c2ccc3nnc(C)n3c2)c1 | 7.43 | 1.78 | -8.55 |
| CCCCn1c(=O)c2sccc2n2c(=O)n(CC(=O)c3ccc(OC)cc3)nc12 | 1.02 | 4.16 | -36.83 |
| Cc1ccc(Oc2nccn3c(=O)n(CC(=O)Nc4ccccc4Br)nc23)cc1 | 15.36 | 1.31 | -18.92 |
| COc1cccc(-n2ccn3c(SCC(=O)c4cccc(Cl)c4)nnc3c2=O)c1 | 6.31 | 2.28 | -6.56 |
| COc1ccc(-c2cc3c4nnc(SCC(=O)NCc5cccc(OC)c5OC)n4ccn3n2)cc1 | 6.86 | 0.88 | -15.85 |
| O=S(=O)(c1ccc2nncn2c1)N(Cc1cc(F)cc(F)c1)c1ccccc1 | -3.49 | -0.85 | -9.11 |
| COc1ccc(C(=O)CSc2nnc3c(=O)n(-c4ccccc4)ccn23)cc1OC | -1.19 | 25.44 | -8.66 |
| CC(C)(C)S(=O)(=O)c1ccc2nn(CC(=O)Nc3ccc(Br)cc3)c(=O)n2n1 | 6.53 | 2.28 | -17.49 |
| Cc1oc(-c2ccc(OC(C)C)cc2)nc1CSc1nc2ccccc2n2c(C(C)C)nnc12 | -1.3 | 23.86 | -18.35 |
| COc1cccc(NC(=O)Cn2nc3ccc(SCc4ccc(Cl)cc4)nn3c2=O)c1 | 6.69 | 11.57 | -15.62 |
| Cc1ccc(C)c(CN(c2cccc(Cl)c2)S(=O)(=O)c2cccn3c(C)nnc23)c1 | 5.81 | 2.43 | -8.33 |
| CCOc1ccc(C(=O)CSc2nnc3c(=O)n(-c4ccc(F)cc4)ccn23)cc1 | 4.99 | 1.29 | -6.51 |
| Cn1c(=O)c2ccc(C(=O)NC3CCCCC3)cc2n2c(=O)n(Cc3cccc(C(F)(F)F)c3)nc12 | 16.04 | 1.42 | -24.7 |
| CCCCN(C)c1ccc2nnc(CCc3nc(-c4cccc(Br)c4)no3)n2n1 | 13.86 | 15.05 | -17.7 |
| CCc1ccc(NC(=O)Cn2nc3n(Cc4ccco4)c(=O)c4sccc4n3c2=O)cc1 | -2.12 | 5.72 | -17.39 |
| CCCCN(C)C(=O)CSc1nnc2c(=O)n(Cc3ccc(F)cc3)ccn12 | 14.76 | -0.35 | -33.57 |
| O=C(Cn1nc2c(Sc3cccc(F)c3)nccn2c1=O)N1CCN(c2ccccc2)CC1 | 4.19 | 0.68 | -2.85 |
| Cc1cc(Nc2ccc(F)cc2)nc2nn(CCc3ccccc3)c(=O)n12 | 16.97 | 1.44 | -10.99 |
| O=C(CSc1nnc2c(=O)n(-c3ccccc3)ccn12)c1ccc(F)cc1 | 11 | 4.07 | -7.83 |
| COc1cccc(NC(=O)Cn2nc3c(N4CCCC4)nccn3c2=O)c1 | 8.57 | 2.47 | -12.87 |
| CCc1nnc2ccc(S(=O)(=O)N(Cc3ccccc3F)c3ccc(OC)cc3)cn12 | 7.78 | 3.86 | -4.31 |
| COc1ccccc1-n1ccn2c(SCc3ccccc3C)nnc2c1=O | 12.73 | 3.95 | -12.54 |
| CC(C)c1nnc2c(=O)n(CC(=O)Nc3cc(Cl)ccc3Cl)c3ccccc3n12 | 7.9 | 3.43 | -8.45 |
| CCc1nnc2c(SCC(=O)Nc3ccc(C)cc3Cl)nc3ccccc3n12 | 11.28 | 1.59 | -8.66 |
| O=S(=O)(c1cccn2cnnc12)N(Cc1cccc(Cl)c1)c1ccc(F)cc1 | 7.99 | -0.14 | -8.04 |
